# Measured values taken from PubChem BioAssay (EPA / NIEHS).
# Records with an inconclusive call do not appear. Calls of active or inactive are those of the source. The calls were made as follows: active = hit-call score of the fitted dose curve at least 0.9, where 1 is the maximum; inconclusive = response in the unintended direction; inactive = score below 0.9.
# How the values were obtained:
# [1] = target: human Protein Tyrosine Phosphatase Non-receptor Type 6 (PTPN6), PTPN6 (gene 5777) (UniProt P29350); assay: NVS_ENZ_hPTPN6: NovaScreen (NVS) Enzymatic Assay for human Protein Tyrosine Phosphatase Non-receptor Type 6 (PTPN6) (AID 2283210)
# How it was run: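 Cell-free assay with recombinant PTPN6 expressed in SF9 cells, fluorescent substrate, product separated from substrate by electrophoretic mobility shift; read 1.33 hours after dosing. Primary screen in duplicate at 25 uM, actives retested in concentration series; DMSO baseline.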
# [2] = target: human Protein Tyrosine Phosphatase Receptor Type C (PTPRC), PTPRC (gene 5788) (UniProt P08575); assay: NVS_ENZ_hPTPRC: NovaScreen (NVS) Enzymatic Assay for human Protein Tyrosine Phosphatase Receptor Type C (PTPRC) (AID 2283212)
# Description: NVS_ENZ_hPTPRC is a biochemical, single-readout assay that uses extracted gene-proteins from yeast cells in a cell-free assay. Measurements were taken 1 hour after chemical dosing in a 96-well plate.NVS_ENZ_hPTPRC is one of one assay component(s) measured or calculated from the NVS_ENZ_hPTPRC assay. It is designed to make measurements of enzyme activity, a form of enzyme reporter, as detected with absorbance signals by Colorimetric technology.Data from the assay component NVS_ENZ_hPTPRC was analyzed into 1 assay endpoint. This assay endpoint, NVS_ENZ_hPTPRC, was analyzed in the positive analysis fitting direction relative to DMSO as the negative control and baseline of activity. […] Furthermore, this assay endpoint can be referred to as a primary readout, because this assay has produced multiple assay endpoints where this one serves a enzymatic activity function. […]
# Binding assays used specific radioligands (tritiated, iodinated) with non-radioactive competitive displacement ligands in agonist or antagonist protocols (as indicated) and various reference compounds and inhibitors to titrate specific binding to receptors and transporters. Most enzyme assays (CYPs, kinases, phosphatases, proteases, HDACs) used recombinant protein and specific substrates (fluorescence mostly, some colorimetric and radioactive) and inhibitors, followed by a biochemical separation of substrate and product. […]
# [3] = target: Tyrosine-protein phosphatase non-receptor type 14 (Homo sapiens) (UniProt Q15678); assay: NVS_ENZ_hPTPN14: NovaScreen (NVS) Enzymatic Assay for human Protein Tyrosine Phosphatase Non-receptor Type 14 (PTPN14) (AID 2283206)
# Description: NVS_ENZ_hPTPN14 is a biochemical, single-readout assay that uses extracted gene-proteins in a cell-free assay. Measurements were taken 0.5 hour after chemical dosing in a 384-well plate.NVS_ENZ_hPTPN14 is one of one assay component(s) measured or calculated from the NVS_ENZ_hPTPN14 assay. It is designed to make measurements of enzyme activity, a form of enzyme reporter, as detected with fluorescence intensity signals by Fluorescence and electrophoretic mobility shift technology.Data from the assay component NVS_ENZ_hPTPN14 was analyzed into 1 assay endpoint. This assay endpoint, NVS_ENZ_hPTPN14, was analyzed in the positive analysis fitting direction relative to DMSO as the negative control and baseline of activity. Using a type of enzyme reporter, loss-of-signal activity can be used to understand changes in the enzymatic activity as they relate to the gene PTPN14. Furthermore, this assay endpoint can be referred to as a primary readout, because this assay has produced multiple assay endpoints where this one serves a enzymatic activity function. To generalize the intended target to other relatable targets, this assay endpoint is annotated to the phosphatase intended target family, where the subfamily is non-receptor tyrosine phosphatase. […]
# [4] = target: human SRC Proto-Oncogene, Non-receptor Tyrosine Kinase (SRC), SRC (gene 6714) (UniProt P12931); assay: NVS_ENZ_hSRC: NovaScreen (NVS) Enzymatic Assay for human SRC Proto-Oncogene, Non-receptor Tyrosine Kinase (SRC) (AID 2283223)
# Description: (§1) NVS_ENZ_hSRC is a biochemical, single-readout assay that uses extracted gene-proteins in a cell-free assay. Measurements were taken 1 hour after chemical dosing in a 384-well plate.NVS_ENZ_hSRC is one of one assay component(s) measured or calculated from the NVS_ENZ_hSRC assay. It is designed to make measurements of enzyme activity, a form of enzyme reporter, as detected with fluorescence intensity signals by Fluorescence and electrophoretic mobility shift technology.Data from the assay component NVS_ENZ_hSRC was analyzed into 1 assay endpoint. This assay endpoint, NVS_ENZ_hSRC, was analyzed in the positive analysis fitting direction relative to DMSO as the negative control and baseline of activity. Using a type of enzyme reporter, loss-of-signal activity can be used to understand changes in the enzymatic activity as they relate to the gene SRC. Furthermore, this assay endpoint can be referred to as a primary readout, because this assay has produced multiple assay endpoints where this one serves a enzymatic activity function. To generalize the intended target to other relatable targets, this assay endpoint is annotated to the kinase intended target family, where the subfamily is non-receptor tyrosine kinase. […]
# [5] = target: human Protein Tyrosine Phosphatase Non-receptor Type 9 (PTPN9), PTPN9 (gene 5780) (UniProt P43378); assay: NVS_ENZ_hPTPN9: NovaScreen (NVS) Enzymatic Assay for human Protein Tyrosine Phosphatase Non-receptor Type 9 (PTPN9) (AID 2283209)
# How it was run: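 Sf9-expressed enzyme in a cell-free assay, fluorescence read 1.33 h after dosing with mobility-shift separation of substrate and product. Tested at 25 uM in duplicate, then up to 50 uM; signal loss versus DMSO.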
# [6] = target: human Sirtuin 2 (SIRT2), SIRT2 (gene 22933) (UniProt Q8IXJ6); assay: NVS_ENZ_hSIRT2: NovaScreen (NVS) Enzymatic Assay for human Sirtuin 2 (SIRT2) (AID 2283217)
# How it was run: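 Cell-free recombinant human SIRT2, fluorescent substrate with product separated by electrophoretic mobility shift, 1 hr. Screened in duplicate at 25 uM; hits rerun singly in concentration-response up to 50 uM, relative to DMSO.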
# [7] = target: Tyrosine-protein phosphatase non-receptor type 13 (Homo sapiens) (UniProt Q12923); assay: NVS_ENZ_hPTPN13: NovaScreen (NVS) Enzymatic Assay for human Protein Tyrosine Phosphatase Non-receptor Type 13 (PTPN13) (AID 2283205)
# How it was run: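 Cell-free assay of recombinant human PTPN13 with a fluorescent substrate, product separated by electrophoretic mobility shift and read 0.5 h after dosing. Primary screen at 25 uM in duplicate, then concentration-response up to 50 uM. Loss of signal fitted against DMSO.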
# [8] = target: human Protein Tyrosine Phosphatase Receptor Type M (PTPRM), PTPRM (gene 5797) (UniProt P28827); assay: NVS_ENZ_hPTPRM: NovaScreen (NVS) Enzymatic Assay for human Protein Tyrosine Phosphatase Receptor Type M (PTPRM) (AID 2283215)
# How it was run: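 Cell-free recombinant PTPRM with fluorogenic substrate; product separated from substrate by electrophoretic mobility shift and read by fluorescence, 1.33 h after dosing. Primary screen single concentration (25 uM) in duplicate; actives retested in concentration series; loss of signal versus DMSO.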
# [9] = target: human Sirtuin 1 (SIRT1), SIRT1 (gene 23411) (UniProt Q96EB6); assay: NVS_ENZ_hSIRT1: NovaScreen (NVS) Enzymatic Assay for human Sirtuin 1 (SIRT1) (AID 2283219)
# Description: as §1, with “NVS_ENZ_hSIRT1” for “NVS_ENZ_hSRC”, “plate.NVS_ENZ_hSIRT1” for “plate.NVS_ENZ_hSRC”, “NVS_ENZ_hSIRT1,” for “NVS_ENZ_hSRC,”, “SIRT1.” for “SRC.”, “hydrolase” for “kinase”, “protein deacetylase.” for “non-receptor tyrosine kinase.”
# [10] = target: human Protein Tyrosine Phosphatase Receptor Type B (PTPRB), PTPRB (gene 5787) (UniProt P23467); assay: NVS_ENZ_hPTPRB: NovaScreen (NVS) Enzymatic Assay for human Protein Tyrosine Phosphatase Receptor Type B (PTPRB) (AID 2283211)
# How it was run: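 Recombinant human PTPRB with a fluorescent substrate, product separated by electrophoretic mobility shift; read 1 h after dosing. Primary screen in duplicate at 25 uM; actives then retested in concentration series; loss of signal versus DMSO.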
# Chain of human Protein Tyrosine Phosphatase Non-receptor Type 6 (PTPN6), PTPN6 (gene 5777) (P29350 whole entry, looked up): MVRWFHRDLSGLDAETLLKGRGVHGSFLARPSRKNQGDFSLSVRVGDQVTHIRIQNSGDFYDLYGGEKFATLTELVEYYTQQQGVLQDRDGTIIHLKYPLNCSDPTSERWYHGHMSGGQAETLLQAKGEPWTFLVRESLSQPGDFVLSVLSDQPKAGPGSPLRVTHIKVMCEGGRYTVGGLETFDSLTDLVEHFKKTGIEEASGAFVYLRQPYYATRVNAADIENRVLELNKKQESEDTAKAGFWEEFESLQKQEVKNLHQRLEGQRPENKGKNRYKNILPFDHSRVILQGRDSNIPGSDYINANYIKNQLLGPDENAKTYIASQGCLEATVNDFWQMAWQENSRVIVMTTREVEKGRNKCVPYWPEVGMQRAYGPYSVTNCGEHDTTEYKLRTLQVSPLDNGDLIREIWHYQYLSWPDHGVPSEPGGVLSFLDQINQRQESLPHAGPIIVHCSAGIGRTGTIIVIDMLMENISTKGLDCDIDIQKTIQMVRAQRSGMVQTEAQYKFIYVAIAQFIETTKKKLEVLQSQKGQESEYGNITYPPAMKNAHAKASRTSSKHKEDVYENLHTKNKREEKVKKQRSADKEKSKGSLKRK
# Chain of human Protein Tyrosine Phosphatase Non-receptor Type 9 (PTPN9), PTPN9 (gene 5780) (P43378 whole entry, looked up): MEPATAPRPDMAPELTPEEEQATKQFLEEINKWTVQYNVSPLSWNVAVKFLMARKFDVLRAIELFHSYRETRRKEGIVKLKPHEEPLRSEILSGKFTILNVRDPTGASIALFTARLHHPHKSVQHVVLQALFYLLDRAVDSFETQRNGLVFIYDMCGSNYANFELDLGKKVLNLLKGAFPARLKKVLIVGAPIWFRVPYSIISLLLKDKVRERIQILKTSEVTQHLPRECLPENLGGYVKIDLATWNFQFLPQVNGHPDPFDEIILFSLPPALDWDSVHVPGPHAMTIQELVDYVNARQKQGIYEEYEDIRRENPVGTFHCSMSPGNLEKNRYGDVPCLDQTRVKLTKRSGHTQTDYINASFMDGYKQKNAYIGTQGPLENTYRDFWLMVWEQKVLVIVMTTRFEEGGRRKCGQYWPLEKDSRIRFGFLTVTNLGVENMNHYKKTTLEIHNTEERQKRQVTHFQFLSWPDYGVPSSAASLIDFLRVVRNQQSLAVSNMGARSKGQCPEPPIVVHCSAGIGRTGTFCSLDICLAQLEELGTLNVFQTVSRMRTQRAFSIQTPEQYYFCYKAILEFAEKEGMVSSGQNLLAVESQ
# Chain of Tyrosine-protein phosphatase non-receptor type 13 (Homo sapiens) (Q12923 whole entry, looked up): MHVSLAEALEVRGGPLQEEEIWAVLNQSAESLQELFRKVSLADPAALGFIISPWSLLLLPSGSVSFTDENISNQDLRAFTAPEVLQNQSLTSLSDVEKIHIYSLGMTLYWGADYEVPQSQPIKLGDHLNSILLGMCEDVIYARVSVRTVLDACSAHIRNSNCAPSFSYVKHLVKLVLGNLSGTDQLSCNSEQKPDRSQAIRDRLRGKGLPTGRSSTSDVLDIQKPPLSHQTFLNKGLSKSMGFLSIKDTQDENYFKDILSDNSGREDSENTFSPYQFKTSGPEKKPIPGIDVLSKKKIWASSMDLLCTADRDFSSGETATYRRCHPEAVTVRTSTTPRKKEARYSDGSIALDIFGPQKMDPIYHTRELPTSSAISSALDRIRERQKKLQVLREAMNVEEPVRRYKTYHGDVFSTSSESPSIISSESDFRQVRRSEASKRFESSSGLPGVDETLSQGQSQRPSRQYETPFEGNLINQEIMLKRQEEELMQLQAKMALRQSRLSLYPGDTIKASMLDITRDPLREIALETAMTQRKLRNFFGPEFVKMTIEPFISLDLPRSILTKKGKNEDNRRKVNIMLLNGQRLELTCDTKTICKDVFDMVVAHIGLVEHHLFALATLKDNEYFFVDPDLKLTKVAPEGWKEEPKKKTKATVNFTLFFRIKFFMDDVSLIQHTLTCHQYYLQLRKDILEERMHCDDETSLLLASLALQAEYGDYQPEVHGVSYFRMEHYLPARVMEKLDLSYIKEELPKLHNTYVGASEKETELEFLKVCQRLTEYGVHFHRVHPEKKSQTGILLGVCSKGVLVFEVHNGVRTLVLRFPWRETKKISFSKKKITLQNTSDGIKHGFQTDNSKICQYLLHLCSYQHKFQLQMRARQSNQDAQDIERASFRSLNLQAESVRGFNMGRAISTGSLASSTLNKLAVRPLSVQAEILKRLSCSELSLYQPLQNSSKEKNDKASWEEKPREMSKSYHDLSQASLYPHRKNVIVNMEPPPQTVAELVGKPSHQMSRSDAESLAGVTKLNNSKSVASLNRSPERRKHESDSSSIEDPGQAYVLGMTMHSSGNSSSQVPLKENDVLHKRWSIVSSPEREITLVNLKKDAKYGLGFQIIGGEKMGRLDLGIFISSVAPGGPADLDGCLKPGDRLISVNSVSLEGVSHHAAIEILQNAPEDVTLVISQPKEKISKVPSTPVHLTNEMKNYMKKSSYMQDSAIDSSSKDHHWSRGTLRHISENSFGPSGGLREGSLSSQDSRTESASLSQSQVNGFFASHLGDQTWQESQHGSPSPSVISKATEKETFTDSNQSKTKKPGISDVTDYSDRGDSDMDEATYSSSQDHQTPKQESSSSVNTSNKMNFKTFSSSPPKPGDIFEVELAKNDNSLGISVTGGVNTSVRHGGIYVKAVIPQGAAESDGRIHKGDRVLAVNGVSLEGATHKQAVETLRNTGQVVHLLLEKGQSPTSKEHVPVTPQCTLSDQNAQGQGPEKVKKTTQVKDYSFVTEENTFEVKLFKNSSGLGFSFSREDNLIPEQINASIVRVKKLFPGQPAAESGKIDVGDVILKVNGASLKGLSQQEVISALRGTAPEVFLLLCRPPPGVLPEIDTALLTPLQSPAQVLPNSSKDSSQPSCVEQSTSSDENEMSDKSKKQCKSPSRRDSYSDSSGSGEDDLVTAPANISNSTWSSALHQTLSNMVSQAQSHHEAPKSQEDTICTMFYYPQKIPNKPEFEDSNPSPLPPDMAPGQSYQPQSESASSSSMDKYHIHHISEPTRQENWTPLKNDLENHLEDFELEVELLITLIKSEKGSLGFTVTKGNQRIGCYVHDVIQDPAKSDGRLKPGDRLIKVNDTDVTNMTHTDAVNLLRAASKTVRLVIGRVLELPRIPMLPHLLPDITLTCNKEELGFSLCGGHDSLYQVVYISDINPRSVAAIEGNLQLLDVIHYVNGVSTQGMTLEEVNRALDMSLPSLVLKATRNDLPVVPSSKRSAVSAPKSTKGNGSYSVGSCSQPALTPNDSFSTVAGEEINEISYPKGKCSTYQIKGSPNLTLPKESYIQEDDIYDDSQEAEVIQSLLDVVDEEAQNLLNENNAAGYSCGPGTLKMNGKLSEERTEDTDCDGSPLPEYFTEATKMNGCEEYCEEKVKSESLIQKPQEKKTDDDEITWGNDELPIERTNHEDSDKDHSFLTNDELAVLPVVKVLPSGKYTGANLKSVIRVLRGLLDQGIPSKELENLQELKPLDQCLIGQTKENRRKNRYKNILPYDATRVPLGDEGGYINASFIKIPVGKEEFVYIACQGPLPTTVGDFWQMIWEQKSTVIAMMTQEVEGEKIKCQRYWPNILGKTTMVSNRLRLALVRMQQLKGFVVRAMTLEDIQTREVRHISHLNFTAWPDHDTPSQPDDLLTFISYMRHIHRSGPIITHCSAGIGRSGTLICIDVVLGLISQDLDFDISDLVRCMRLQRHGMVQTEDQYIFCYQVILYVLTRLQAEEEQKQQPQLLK
# Chain of human Sirtuin 2 (SIRT2), SIRT2 (gene 22933) (Q8IXJ6 whole entry, looked up): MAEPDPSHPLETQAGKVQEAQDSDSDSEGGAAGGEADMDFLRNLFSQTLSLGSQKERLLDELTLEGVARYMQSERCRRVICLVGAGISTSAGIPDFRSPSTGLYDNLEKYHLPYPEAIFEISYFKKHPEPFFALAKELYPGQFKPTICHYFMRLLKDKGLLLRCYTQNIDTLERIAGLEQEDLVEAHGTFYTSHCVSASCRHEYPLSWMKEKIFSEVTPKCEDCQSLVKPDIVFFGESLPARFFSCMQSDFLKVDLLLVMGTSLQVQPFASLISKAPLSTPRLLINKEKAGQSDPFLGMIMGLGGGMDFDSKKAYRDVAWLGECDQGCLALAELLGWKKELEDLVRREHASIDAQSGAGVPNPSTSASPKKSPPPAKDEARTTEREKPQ
# Chain of human Sirtuin 1 (SIRT1), SIRT1 (gene 23411) (Q96EB6 whole entry, looked up): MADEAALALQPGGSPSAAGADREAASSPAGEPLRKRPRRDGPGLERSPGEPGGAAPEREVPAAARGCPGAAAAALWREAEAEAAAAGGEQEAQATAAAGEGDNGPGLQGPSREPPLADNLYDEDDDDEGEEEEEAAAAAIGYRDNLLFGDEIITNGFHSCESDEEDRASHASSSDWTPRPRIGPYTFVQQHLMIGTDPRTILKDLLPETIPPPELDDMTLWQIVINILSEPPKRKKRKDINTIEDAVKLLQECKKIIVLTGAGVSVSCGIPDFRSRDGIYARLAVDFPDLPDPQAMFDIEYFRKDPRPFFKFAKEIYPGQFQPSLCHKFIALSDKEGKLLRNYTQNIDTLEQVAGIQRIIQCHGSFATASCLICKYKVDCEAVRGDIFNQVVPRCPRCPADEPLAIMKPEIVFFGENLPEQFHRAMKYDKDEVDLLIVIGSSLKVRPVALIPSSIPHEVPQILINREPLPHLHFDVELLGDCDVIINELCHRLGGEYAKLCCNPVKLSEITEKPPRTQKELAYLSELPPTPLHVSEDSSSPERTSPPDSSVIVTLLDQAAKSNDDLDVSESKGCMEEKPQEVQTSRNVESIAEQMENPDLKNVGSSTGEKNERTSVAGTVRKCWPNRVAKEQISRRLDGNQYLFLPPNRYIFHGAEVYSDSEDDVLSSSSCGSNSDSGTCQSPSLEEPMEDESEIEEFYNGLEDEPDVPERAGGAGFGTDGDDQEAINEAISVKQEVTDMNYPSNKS
compound,measurement,setting,value
Cn1sc(Cl)cc1=O,outcome,[1],inactive
O=C(O)C(Cl)(Cl)Cl,outcome,[1],inactive
same,outcome,[2],inactive
ClC1(Cl)C2(Cl)C3(Cl)C4(Cl)C(Cl)(Cl)C5(Cl)C3(Cl)C1(Cl)C5(Cl)C24Cl (centres undefined),outcome,[3],inactive
same,outcome,[4],inactive
CC(C)(C)CC(C)(C)c1ccc(O)cc1,outcome,[5],inactive
same,outcome,[6],inactive
CCOP(=S)(OCC)Oc1nc(Cl)c(Cl)cc1Cl,outcome,[1],inactive
CC(=O)[O][Hg][c]1ccccc1,AC50,[7],5.38 µM (active)
same,AC50,[5],17 µM (active)
same,outcome,[8],inactive
same,AC50,[6],2.46 µM (active)
same,AC50,[9],6.16 µM (active)
CCC(C)(C)c1ccc(O)c(C(C)(C)CC)c1,outcome,[9],inactive
CC(C)(c1ccccc1)c1ccc(O)c(C(C)(C)c2ccccc2)c1,outcome,[7],inactive
CCOP(=S)(OCC)SCSP(=S)(OCC)OCC,outcome,[1],inactive
COc1cc(-c2ccc(N)c(OC)c2)ccc1N,AC50,[5],40.1 µM (active)
O=c1[nH]c(=O)[nH]c(=O)[nH]1,outcome,[10],inactive
O=C(O)C(F)(F)C(F)(F)C(F)(F)C(F)(F)C(F)(F)C(F)(F)C(F)(F)C(F)(F)C(F)(F)C(F)(F)F,AC50,[2],11.9 µM (active)
